Only a selection was taken, and hits are over-represented in it overall.
HttQ103 aggreg: mutant huntingtin aggregation inhibition; PC12 HttQ103-GFP aggregates, Acumen cytometry, 40 h; AID 1688; 1.1% of 220,000 active; Potency, µM (series often up to 46.1 µM), without a hit: at the top dose activity change, negative = inhibition, hits mostly inhibitors; note: potency is the fitted concentration of half-maximal effect; % is set by controls: 0 for no effect and ±100 for the full control effect; nearly all actives have a fitted effect of over 60% in size
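Quantitative HTS on tebufenozide-induced (100 nM) PC12 cells stably expressing polyQ103 Huntingtin exon 1–GFP. Reduction of bright GFP aggregates, detected by laser scanning cytometry after lysis, identified actives across the titration.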
PNC assembly inh: inhibitors of perinucleolar compartment assembly; PC3M PTB-GFP, PNC prevalence imaging, 16 h; hits give low values; activity change (PNC), negative = inhibition, % at 10 µM; 3.1% of 140,000 active;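 active = readout at or below -70, meaning at least 70% loss of cells showing the perinucleolar compartment, a nuclear body marking cancer cells; inconclusive = readout between -30 and a set limit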;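 note: plate controls were DMSO wells for no effect and camptothecin positive control wells for full effect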
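PC3M cells stably expressing PTB-GFP, 750–1000 cells/well, treated 16 h at 37 °C with compound (23 nl of library stock), in duplicate. After paraformaldehyde fixation and Hoechst stain, imaged at 20x; PNC prevalence scored by image analysis.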
HTT ATP protect: cytoprotection in Huntington HTT-Q103 PC12 cell model. PC12 HTT-Q103 induced, cytoprotection, ATP luminescence, 40 h. Potency, µM (titrated, usually from 56.4 µM), inactives show cytoprotection (ATP increase), hits mostly activators. 0.14% of 230,000 active. AID 1471; note: potency is the fitted concentration of half-maximal effect; % of control where 0% means no effect; nearly all actives have a fitted effect of over 45% in size
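Stable PC12 Q103-GFP cells in serum-supplemented, phenol red-free DMEM; induction by tebufenozide at 100 nM final; compound dose series; cell viability quantified luminescently from ATP.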
* marks the source's active call; other numbers are inactive results; ? = inconclusive; · = not tested or not shown; ! = not active in a repeat; [ ] = another dose, or the depositor's remark. Unless noted, calls come from the whole dose curve; as a rule, active = well fitted curve in the direction sought with a large enough effect; inconclusive = small, poorly fitted or top-dose-only effect, or another doubt; inactive = no such curve, though single readings can be large; an effect the other way counts as inactive or inconclusive.

SMILES | HttQ103 aggreg | PNC assembly inh | HTT ATP protect
CC1(C)NC(=O)N(CCOCCOc2ccc3ccccc3c2Br)C1=O | -19% | -111* | -6%
CCC(=O)N(C1=C(NC(C)C)C(=O)c2ccccc2C1=O)C(C)C | -3%[9.22 µM] | · | -4%[10 µM]
NC[C@@H]1O[C@H](O[C@H]2[C@H](O)[C@@H](O[C@H]3[C@H](O)[C@H](N)C[C@H](N)[C@H]3O[C@@H]3O[C@H](CO)[C@@H](O)[C@H](O)[C@@H]3N)O[C@H]2CO)[C@@H](N)[C@H](O)[C@@H]1O | · | · | 0%[40.3 µM]
O=C(O)CCC(=O)N1N=C(c2c(-c3ccccc3)c3cc(Cl)ccc3[nH]c2=O)CC1c1ccco1 (centres undefined) | 16% | 29 | 16%[10 µM]
Cc1cc(-c2nnc(SCC(=O)Nc3ccccc3C(F)(F)F)o2)c(C)n1-c1ccccc1 | ? | 31 | -52%
COCCn1c(SCC(=O)N2CCCc3ccccc32)nc2c(c1=O)SC(C)C2 (centres undefined) | ? | -108* | -1%[10 µM]
O=C(CSc1oc(-c2ccco2)nc1S(=O)(=O)c1ccc(F)cc1)NCC1CCCO1 (centres undefined) | -4% | -119* | -2%[10 µM]
COc1ccc2[nH]c(=O)c(C(=O)O)cc2c1 | 3% | · | -17%
CN1C2=CC=CC=CC2=[N+](C)C12C=CC(=[N+]([O-])[O-])C=C2[N+](=O)[O-] (centres undefined) | -1% | · | -46%
c1ccc(-c2ccccc2OCCCN2CCCC2)cc1 | ? | -107* | -50%[10 µM]
Cc1cc(C(=O)N/N=C2\CCCc3ccccc32)c(C)o1 | -8% | -113* | ·
CS(=O)(=O)NCCSCc1ccco1 | 11%[9.22 µM] | -82* | 0%[10 µM]
Cc1cc(C)n2c(SCc3ccccc3Cl)nnc2n1 | -8% | 24 | -8%
CC(C)CC(NC(=O)c1ccco1)C(=O)Nc1ccc2c(c1)OCCO2 (centres undefined) | -10% | ? | -16%
COC(=O)[C@@]1(Cc2ccc(F)cc2)[C@H]2c3cc(C(=O)N(C)C)n(Cc4ccc(Cl)c(C(F)(F)F)c4)c3C[C@H]2CN1C(=O)c1ccccc1 | · | · | -60%
Cc1cc(OCC(=O)C(C)(C)C)c2c(C)c(C)c(=O)oc2c1 | 6% | -100* | -18%[10 µM]
Nc1ccc(C(=O)Nc2ccco2)cc1 | 3% | -100* | -10%[10 µM]
C=CCOc1ccc2ccccc2c1/C=N/O | 19%[9.22 µM] | 27 | -2%
CSc1ccc(C2CC(=O)Nc3nc(SC)[nH]c(=O)c32)cc1 (centres undefined) | 3% | · | -20%
Clc1nccnc1-c1ccccc1 | 12% | -16 | ·
O=C(CN1CCCCC1)Nc1cccc(Oc2ccccc2)c1 | -6% | -106* | -17%
Brc1cccc(OCCn2ccnc2)c1 | 5% | -2 | -4%
CCC(=O)Nc1c(C)cc(C)cc1Cl | 0%[9.22 µM] | ? | -6%
CCOC(=O)N1CCN(c2ncnc3c2[nH]c2ccc(F)cc23)CC1 | 7.1µM* | -6 | -49%
COc1ccc(-c2nc(CSCC(=O)NCc3ccc4c(c3)OCO4)c(C)o2)cc1 | -10% | 31 | -34%
SMILES | HttQ103 aggreg | PNC assembly inh | HTT ATP protect
Cc1ccc(S(=O)(=O)NNC(=O)c2sc3nc(C)cc(C)c3c2-n2cccc2)cc1 | 0% | -90* | 18%[10 µM]
N=C1/C(=C/c2cccn2Cc2ccc(F)cc2)C(=O)N=C2SC=CN12 | 0.014µM* | · | -15%
Cn1nc(C(F)(F)F)c(C#N)c1N1CCN(c2ccc(F)cc2)CC1 | 11µM* | -13 | 28%
Cc1ccc(C(=O)Nc2c(C)n(C)n(-c3ccccc3)c2=O)cc1S(=O)(=O)N1CCOCC1 | -7% | 26 | -6%[10 µM]
N#CC1=C(N)Oc2cc(O)ccc2C1c1cccnc1 (centres undefined) | 14% | · | ·
Cn1c(SCC(=O)N2CCOCC2)nc2cccnc21 | -13% | -25 | -20%
O=C(CSc1oc(-c2ccco2)nc1S(=O)(=O)c1ccccc1)NCC1CCCO1 (centres undefined) | 4% | -15 | -3%[10 µM]
Cc1ccc2nc(N3C(=O)C(O)=C(C(=O)c4cc5ccccc5o4)C3c3cccs3)sc2c1 (centres undefined) | -4% | ? | -5%
COc1ccc(NC(=O)CN2CCN(CC(=O)Nc3ccccc3Cl)CC2)cc1 | -5% | 51 | -21%
CC(C)(C)c1ccc(OCCOCCn2cnc3ccccc3c2=O)cc1 | -4%[9.22 µM] | · | -62%
CCC(=O)N(Cc1ccco1)c1nc(-c2ccc(OC)cc2)cs1 | -15% | 17 | 9%[1.9 µM]
Cc1cc(NC(=O)CSc2nnc(Cc3ccccc3)n2C)no1 | 8% | ? | -11%[10 µM]
CCn1c(NCc2ccco2)nc2c1c(=O)n(C)c(=O)n2C | 6% | 7 | 0%[10 µM]
CCCCCCCCNC(C)C(O)c1ccc(SC(C)C)cc1 (centres undefined) | ? | -115* | -98%
CCOC(=O)c1nonc1NC(C)=O | -2% | -100* | 15%[10 µM]
COc1ccc(CCNC(=O)C(=O)NCc2ccccn2)cc1 | 16%[9.22 µM] | · | 4%[10 µM]
Cc1onc(-c2ccccc2Cl)c1C(=O)Nc1ccc(-c2cn3cccnc3n2)cc1 | -23% | -91* | -9%
CNC(=O)c1cc2c(ccc3ccccc32)o1 | -1% | · | -49%
O=C(Nc1ccc(Cl)cc1)Nc1nnc(SCc2ccc(Cl)cc2)s1 | 19% | -111* | 1%[10 µM]
O=c1cc(-c2ccccc2)[nH]c2ccc(Cl)cc12 | · | · | -260%[96.6 µM]
COCC(=O)Nc1ccccc1C(=O)Nc1ccc(OC)cc1 | 9% | 11 | -85%
COc1ccc(C(=O)C(CCC(CNC(C)(C)C)C(=O)c2ccc(OC)cc2)CNC(C)(C)C)cc1 (centres undefined) | 18µM* | -4 | ·
Cc1sc2nc(CN3CCCCC3)nc(Cl)c2c1C | -2% | ? | 28%[10 µM]
COc1cc(C(=O)Nc2nnc(C(F)(F)F)s2)c([N+](=O)[O-])cc1OC | 16%[9.22 µM] | · | -45%
Cc1nc2ccccc2n1C1CCN(CC(=O)Nc2ccccc2Br)CC1 | -2%[9.22 µM] | · | 2%[10 µM]
SMILES | HttQ103 aggreg | PNC assembly inh | HTT ATP protect
Cc1cc(C(=O)N/N=C/c2cc(Br)ccc2OC(=O)c2ccccc2Cl)n[nH]1 | -16%[9.22 µM] | · | 8%[10 µM]
Cc1ccc(-c2nc(=S)c3c(n2Cc2ccco2)CCCC3)cc1 | 14% | -129* | -1%[10 µM]
O=C(C1CCC1)N1CCc2cc(S(=O)(=O)Nc3ccc4c(c3)OCCO4)ccc21 | ? | -13 | -14%
Cc1cccc(OCC(=O)Nc2ccc(C(=O)NCC(C)C)cc2)c1 | 27% | · | -12%[10 µM]
Cc1ccc(-c2ccc(SCC(=O)NCC3CCCO3)nn2)cc1 (centres undefined) | -2% | · | -61%
COC1=C/C(=C/c2c(N)n3nc(-c4ccc(C)cc4)sc3nc2=O)C=CC1=O | 11%[9.22 µM] | · | -10%[10 µM]
COc1ccc(C(=O)NNC(=O)c2ccccc2[N+](=O)[O-])cc1 | 22% | -89* | -32%[10 µM]
O=C1C2C3C=CC([C@@H]2C(=O)N1Cc1cccnc1)C31CC1 (some centres undefined) | 8% | 71 | -15%
COc1ccc(NC(=O)c2cc3c(Cl)nc4ccccc4c3s2)cc1OC | -18% | -88* | -32%[10 µM]
Cc1cc(C)nc(N/N=C/c2ccccc2)n1 | -1% | 14 | -9%
COc1ccc(CC2C(=O)OC(C)(C)OC2=O)cc1 | 10% | -30 | -1%
O=c1c2ccccc2n2c(-c3ccc(C(F)(F)F)cc3)nnc2n1Cc1ccccc1 | 17% | 25 | -15%[10 µM]
CC(=O)Nc1ccc(NC(=O)C(C)OC(=O)CN(C)S(=O)(=O)c2ccc(Cl)cc2)cc1 (centres undefined) | 6%[9.22 µM] | -113* | 0%

From PubChem
